Results on 21 compounds are retold here after PubChem BioAssay.

Several values for one entry are separate records, joined by “and”; a condition that tells them apart may be missing. Identical values can stand only once. Unmarked numbers belong to inactive results. The list shows a part of the results. Activity calls are given as the source filed them.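 Rule for the calls, unless noted: active = mean inhibition above 46.68%, the untreated control wells mean plus 3 SD; inactive = the rest.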

Assay [1] deals with Nuclear receptor coactivator 3 (Homo sapiens) (UniProt Q9Y6Q9). Kind of assay: NCOA3 GAL4-fusion reporter inhibition – cell-based, luminescence, quadruplicate, confirmation (AID 588792;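 active = mean inhibition over 43.08%, the solvent-only control mean plus 3 SD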;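 note: 0% = DMSO treated cells and 100% = gossypol at 36 µM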). Conditions: HEK293 GAL4-SRC3 luciferase reporter, at 3.6 µM, stronger effect = higher value.
Assay [2] has as its system transactivating tegument protein VP16 (Human herpesvirus 1), Gal4-VP16 luciferase reporter. Description: repression of VP16-driven luciferase reporter – cell-based, luminescence, high throughput, counter-screen for SRC3 inhibitor project (AID 588794; in the data active = inhibition above about 30%). The settings on record: mammalian cells, at 3.6 µM, stronger effect = higher value.
Assay [3] addresses Nuclear receptor coactivator 1 (Homo sapiens) (UniProt Q15788). Kind of assay: NCOA1 GAL4-fusion reporter inhibition – cell-based, luminescence, quadruplicate, confirmation (AID 588820).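 Note: 0% = DMSO wells and 100% = gossypol 36 µM treated wells.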 The settings on record: HEK293 GAL4-SRC1 luciferase reporter, at 3.6 µM, stronger effect = higher value.
The nature of assay [4]: repression of VP16-driven luciferase reporter – cell-based, luminescence, high throughput, counter-screen for SRC1 inhibitor project (AID 588824; in the data active = inhibition above about 25%). Conditions: cell-based VP16 transactivation luciferase luminescence; at 3.6 µM; stronger effect = higher value.
For assay [5], the system named is transactivating tegument protein VP16 (Human herpesvirus 1). Kind of assay: compounds suppressing VP16-driven luciferase signal – cell-based, luminescence, single concentration, counter-screen for SRC2 inhibitor project (AID 652007; in the data active = inhibition above about 36%). The settings on record: cell-based VP16 transactivation luciferase reporter, at 8.9 µM, stronger effect = higher value.
The target of assay [6] is Nuclear receptor coactivator 2 (Homo sapiens) (UniProt Q15596). Description: inhibition of GAL4-SRC2 driven luciferase expression – cell-based, luminescence, HEK293, triplicate, confirmation (AID 652008;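 active = mean inhibition above 46.5%, the solvent-only control mean plus 3 SD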;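 note: 0% = DMSO-treated cells and 100% = Gossypol at 36 µM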). Conditions: HEK293 GAL4-SRC2 luciferase reporter, at 8.9 µM, stronger effect = higher value.
Assay [7] in a line: VP16-driven transactivation reporter suppression – cell-based, luminescence, HEK293, counter-screen for COUP-TFII antagonist project (AID 687007; in the data active = inhibition above about 13%). The settings on record: HEK293 Gal4-VP16 luciferase reporter, at 8.5 µM, stronger effect = higher value.
Assay [8] concerns the target COUP transcription factor 2 (Homo sapiens) (UniProt P24468). Kind of assay: retest of COUP-TFII reporter suppressors – cell-based, luciferase reporter, HEK293, triplicate, confirmation (AID 687008;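 active = mean inhibition over three repeats above a set limit taken from the earlier primary screen, cut at about 38% in these data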;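 note: 100% = cells given the luciferase reporter alone without the COUP-TF2 vector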). The settings on record: HEK293 NGFI-A luciferase reporter, luminescence; at 8.5 µM; stronger effect = higher value.

Nuclear receptor coactivator 3 (Homo sapiens), sequence (Q9Y6Q9 whole entry, looked up, the tested form may be a part): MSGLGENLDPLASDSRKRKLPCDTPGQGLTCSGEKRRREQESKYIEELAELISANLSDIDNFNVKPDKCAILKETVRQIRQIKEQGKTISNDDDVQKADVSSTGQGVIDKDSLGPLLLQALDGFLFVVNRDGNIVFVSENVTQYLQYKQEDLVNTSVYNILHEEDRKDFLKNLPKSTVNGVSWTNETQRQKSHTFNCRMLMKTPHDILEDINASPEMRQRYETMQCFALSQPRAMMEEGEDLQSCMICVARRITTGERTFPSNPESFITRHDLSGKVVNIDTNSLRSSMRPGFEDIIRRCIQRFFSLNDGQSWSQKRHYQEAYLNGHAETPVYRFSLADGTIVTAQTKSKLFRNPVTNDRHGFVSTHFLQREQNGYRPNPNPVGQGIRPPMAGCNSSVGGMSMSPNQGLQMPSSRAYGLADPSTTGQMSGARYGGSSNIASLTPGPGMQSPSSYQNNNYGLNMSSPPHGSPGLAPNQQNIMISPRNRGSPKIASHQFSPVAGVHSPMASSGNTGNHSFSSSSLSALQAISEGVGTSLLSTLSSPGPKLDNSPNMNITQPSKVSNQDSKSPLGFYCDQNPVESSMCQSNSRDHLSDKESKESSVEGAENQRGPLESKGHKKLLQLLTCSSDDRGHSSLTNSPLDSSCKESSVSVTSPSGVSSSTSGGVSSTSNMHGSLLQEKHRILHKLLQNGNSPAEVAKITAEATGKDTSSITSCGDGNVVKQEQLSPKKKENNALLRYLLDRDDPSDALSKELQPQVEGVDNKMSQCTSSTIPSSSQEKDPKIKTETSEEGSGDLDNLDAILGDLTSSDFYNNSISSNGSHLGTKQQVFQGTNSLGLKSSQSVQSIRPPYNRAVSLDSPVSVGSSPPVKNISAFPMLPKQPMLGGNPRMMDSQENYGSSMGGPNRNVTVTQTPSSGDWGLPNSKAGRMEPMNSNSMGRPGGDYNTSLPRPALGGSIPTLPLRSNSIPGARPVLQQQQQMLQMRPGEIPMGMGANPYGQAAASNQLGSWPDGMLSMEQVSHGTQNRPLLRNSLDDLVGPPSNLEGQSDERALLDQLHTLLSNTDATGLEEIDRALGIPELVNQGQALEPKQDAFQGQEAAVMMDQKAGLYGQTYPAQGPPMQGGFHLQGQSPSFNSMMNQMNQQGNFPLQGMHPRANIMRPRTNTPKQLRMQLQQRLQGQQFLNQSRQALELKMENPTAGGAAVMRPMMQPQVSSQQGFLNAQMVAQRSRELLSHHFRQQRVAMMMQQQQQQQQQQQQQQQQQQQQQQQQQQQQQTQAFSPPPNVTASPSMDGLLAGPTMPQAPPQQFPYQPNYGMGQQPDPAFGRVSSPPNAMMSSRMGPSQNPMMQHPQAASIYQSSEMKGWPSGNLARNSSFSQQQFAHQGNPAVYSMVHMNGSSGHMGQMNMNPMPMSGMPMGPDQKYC
Nuclear receptor coactivator 1 (Homo sapiens), sequence (Q15788 whole entry, looked up, the tested form may be a part): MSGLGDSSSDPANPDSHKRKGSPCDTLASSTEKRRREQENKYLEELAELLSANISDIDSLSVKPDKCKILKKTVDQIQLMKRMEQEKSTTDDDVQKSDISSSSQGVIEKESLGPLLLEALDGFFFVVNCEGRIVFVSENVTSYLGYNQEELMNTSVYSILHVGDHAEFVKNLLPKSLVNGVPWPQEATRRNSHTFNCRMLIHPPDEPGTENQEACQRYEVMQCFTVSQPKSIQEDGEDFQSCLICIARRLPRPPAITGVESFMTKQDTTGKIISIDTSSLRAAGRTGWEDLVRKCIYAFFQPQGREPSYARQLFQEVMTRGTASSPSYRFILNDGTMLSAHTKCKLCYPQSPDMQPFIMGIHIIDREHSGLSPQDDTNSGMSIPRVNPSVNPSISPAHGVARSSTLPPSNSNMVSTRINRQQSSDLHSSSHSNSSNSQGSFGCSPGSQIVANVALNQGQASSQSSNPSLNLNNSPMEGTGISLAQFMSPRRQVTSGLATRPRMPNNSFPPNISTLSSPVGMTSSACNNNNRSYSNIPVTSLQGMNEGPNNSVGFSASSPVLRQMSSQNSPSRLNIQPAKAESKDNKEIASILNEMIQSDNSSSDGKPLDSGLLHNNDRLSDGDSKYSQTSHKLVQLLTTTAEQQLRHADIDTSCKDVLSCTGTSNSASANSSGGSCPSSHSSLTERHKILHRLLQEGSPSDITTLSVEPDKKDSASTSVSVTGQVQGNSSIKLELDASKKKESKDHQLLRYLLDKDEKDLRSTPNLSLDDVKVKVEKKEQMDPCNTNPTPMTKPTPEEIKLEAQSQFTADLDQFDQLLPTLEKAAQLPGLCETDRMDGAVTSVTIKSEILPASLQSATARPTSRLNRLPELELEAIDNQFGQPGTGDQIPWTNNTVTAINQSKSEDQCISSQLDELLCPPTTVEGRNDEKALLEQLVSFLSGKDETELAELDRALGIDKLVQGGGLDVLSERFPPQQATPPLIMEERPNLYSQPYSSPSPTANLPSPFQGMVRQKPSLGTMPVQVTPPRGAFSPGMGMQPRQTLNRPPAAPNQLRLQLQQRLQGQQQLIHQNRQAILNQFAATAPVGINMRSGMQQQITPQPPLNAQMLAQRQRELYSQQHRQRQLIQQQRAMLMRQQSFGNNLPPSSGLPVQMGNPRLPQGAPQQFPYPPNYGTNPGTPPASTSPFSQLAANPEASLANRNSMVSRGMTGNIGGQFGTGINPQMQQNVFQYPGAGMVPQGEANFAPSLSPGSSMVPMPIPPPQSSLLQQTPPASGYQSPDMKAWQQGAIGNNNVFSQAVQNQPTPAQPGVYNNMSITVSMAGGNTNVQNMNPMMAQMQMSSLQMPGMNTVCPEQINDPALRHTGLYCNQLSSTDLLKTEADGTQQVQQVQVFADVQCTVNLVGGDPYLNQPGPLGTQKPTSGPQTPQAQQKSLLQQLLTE
Nuclear receptor coactivator 2 (Homo sapiens), sequence (Q15596 whole entry, looked up, the tested form may be a part): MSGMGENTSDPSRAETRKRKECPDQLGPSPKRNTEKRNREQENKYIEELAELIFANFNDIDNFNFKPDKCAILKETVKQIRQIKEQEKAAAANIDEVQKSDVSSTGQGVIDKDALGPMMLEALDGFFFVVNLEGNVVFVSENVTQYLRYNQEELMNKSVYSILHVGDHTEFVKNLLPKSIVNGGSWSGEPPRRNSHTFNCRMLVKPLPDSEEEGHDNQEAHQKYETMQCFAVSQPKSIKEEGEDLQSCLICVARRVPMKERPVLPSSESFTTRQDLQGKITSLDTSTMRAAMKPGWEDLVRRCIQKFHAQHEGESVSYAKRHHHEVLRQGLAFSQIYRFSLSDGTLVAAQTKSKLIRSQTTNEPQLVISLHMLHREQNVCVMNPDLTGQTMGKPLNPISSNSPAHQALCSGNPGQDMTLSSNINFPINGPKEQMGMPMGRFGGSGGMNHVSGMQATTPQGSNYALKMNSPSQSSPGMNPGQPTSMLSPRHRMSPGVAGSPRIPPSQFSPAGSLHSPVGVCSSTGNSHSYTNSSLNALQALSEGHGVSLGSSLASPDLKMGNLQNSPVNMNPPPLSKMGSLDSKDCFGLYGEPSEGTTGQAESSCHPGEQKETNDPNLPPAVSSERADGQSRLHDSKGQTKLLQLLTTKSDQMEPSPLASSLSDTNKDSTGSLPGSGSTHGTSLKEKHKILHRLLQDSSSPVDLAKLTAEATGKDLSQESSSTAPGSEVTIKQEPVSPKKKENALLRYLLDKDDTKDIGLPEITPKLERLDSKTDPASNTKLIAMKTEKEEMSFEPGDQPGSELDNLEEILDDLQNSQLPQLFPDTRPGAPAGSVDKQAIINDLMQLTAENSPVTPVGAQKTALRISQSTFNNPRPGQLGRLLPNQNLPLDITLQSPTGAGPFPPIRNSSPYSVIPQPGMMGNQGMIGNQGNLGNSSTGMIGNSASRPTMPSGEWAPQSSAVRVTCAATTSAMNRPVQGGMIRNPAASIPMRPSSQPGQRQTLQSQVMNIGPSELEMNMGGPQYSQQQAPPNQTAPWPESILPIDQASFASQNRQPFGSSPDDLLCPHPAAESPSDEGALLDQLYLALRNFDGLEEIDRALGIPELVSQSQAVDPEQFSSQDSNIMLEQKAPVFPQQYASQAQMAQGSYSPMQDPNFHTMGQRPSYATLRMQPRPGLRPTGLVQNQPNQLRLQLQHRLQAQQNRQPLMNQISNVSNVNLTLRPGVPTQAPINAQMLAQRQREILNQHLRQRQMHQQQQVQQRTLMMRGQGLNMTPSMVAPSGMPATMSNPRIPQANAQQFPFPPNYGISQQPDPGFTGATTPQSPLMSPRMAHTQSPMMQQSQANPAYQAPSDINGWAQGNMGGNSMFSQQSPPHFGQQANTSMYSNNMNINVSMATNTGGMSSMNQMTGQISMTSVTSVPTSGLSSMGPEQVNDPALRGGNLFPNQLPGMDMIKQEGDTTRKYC
COUP transcription factor 2 (Homo sapiens), sequence (P24468 whole entry, looked up): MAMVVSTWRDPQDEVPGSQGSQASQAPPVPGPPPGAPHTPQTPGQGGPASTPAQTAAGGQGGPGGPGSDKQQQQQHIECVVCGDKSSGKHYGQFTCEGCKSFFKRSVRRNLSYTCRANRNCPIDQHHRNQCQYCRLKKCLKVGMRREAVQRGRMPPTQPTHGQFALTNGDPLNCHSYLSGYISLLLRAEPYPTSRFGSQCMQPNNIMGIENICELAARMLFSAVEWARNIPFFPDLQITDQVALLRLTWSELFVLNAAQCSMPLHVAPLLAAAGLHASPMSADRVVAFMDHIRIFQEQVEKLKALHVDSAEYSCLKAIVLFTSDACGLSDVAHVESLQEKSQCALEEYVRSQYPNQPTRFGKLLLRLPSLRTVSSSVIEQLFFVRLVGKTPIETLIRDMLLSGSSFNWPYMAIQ

In the case of `Cn1nnnc1Sc1ncnc2scc(-c3cccc(Br)c3)c12`, the inhibition is 31.4% in assay [1]; 43.7% (active) in assay [2]; 43.3% in assay [3]; 47.5% (active) in assay [4]; 9.2% in assay [5]; 55.7% (active) in assay [6].

As to `CC(C)(C)OC(=O)N1Cc2ccccc2C[C@H]1C(=O)NCC(=O)Nc1ccc2c(c1)OCCO2`, the inhibition in assay [1] is 28.9%; in assay [2], 1.92%; in assay [3], 5.58%; in assay [4], -7.64%; in assay [5], -3.02%; in assay [6], 52% (active).

`COCCn1c(C)cc(C(=O)COC(=O)c2cccc(O)c2)c1C`: the inhibition in assay [1] is 2.54%; in assay [2] it was 0.92%; in assay [3] it was -62.8%; in assay [4], -32.7%; in assay [5], 37.3% (active); in assay [6], 51.1% (active).

On to `CC(=O)c1cccc(-c2csc3ncnc(Sc4nnnn4C)c23)c1`, for which the inhibition in assay [1] is 33%; in assay [2] it was 20.4%; in assay [3], 6.55%; in assay [4] it was 30.8% (active); in assay [5], 24%; in assay [6], 15.9%.

On to `Cc1nc2c(-c3ccc(Cl)cc3)cnn2c(N)c1-c1ccc(F)cc1`, for which the inhibition was 38% in assay [1]; 24.5% in assay [2]; -12% in assay [3]; -6.2% in assay [4]; 2.27% in assay [5]; 53.7% (active) in assay [6].

For `COc1ccc(/C=C2\SC(=S)N(CCCC(=O)N3CCCCC3CCO)C2=O)cc1` (stereo not given), the inhibition is 20.9% in assay [1]; 17.1% in assay [2]; 4.91% in assay [3]; 13.6% in assay [4]; 61% (active) in assay [5]; 65.9% (active) in assay [6].

For the compound `c1ccc(CNc2ncnc3ccccc23)cc1`, the inhibition in assay [1] is 47% (active); in assay [2] it was 44.9% (active); in assay [3], 17.6% and 34.3%; in assay [4] it was 34.9% (active) and 44% (active); in assay [5], 14%; in assay [6], 48.8% (active).

`CCc1ccc(N(CC)c2ncnc3nc[nH]c23)cc1`: the inhibition in assay [1] was 50.1% (active); in assay [2], 33% (active); in assay [3], 56.7% (active); in assay [4], 36.9% (active); in assay [5], 4.69%; in assay [6], 50.7% (active). Besides, the inhibition in assay [7] was -1.24%; in assay [8], 17.4%.

Consider `O=C(Nc1cccc(C(F)(F)F)c1)Nc1nnc([C@@H]2C[C@H](O)[C@@H](CO)O2)s1`, for which the inhibition in assay [1] was 49% (active); in assay [2], 21.6%; in assay [3], 29.3%; in assay [4], 20.7%; in assay [5] it was 1.58%; in assay [6] it was 29.1%.

For `O=c1c2ccccc2cnn1-c1nc2ccccc2[nH]1`, the inhibition was 57.4% (active) in assay [1]; 50.6% (active) in assay [2]; 22.3% in assay [3]; 41.9% (active) in assay [4]; 76.6% (active) in assay [5]; 84.9% (active) in assay [6].

As for `COCCn1c(C)cc(C(=O)COc2ccc(C)nc2[N+](=O)[O-])c1C`, the inhibition in assay [1] is 24.8%; in assay [2] it was 1.88%; in assay [3], 12.1%; in assay [4] it was -5.22%; in assay [5], 23.8%; in assay [6], 59.5% (active).

Take `COc1cccc(NC(=O)Nc2nc(-c3ccc(OC)c(OC)c3)cs2)c1`: the inhibition was 81.3% (active) in assay [1]; 73.5% (active) in assay [2]; 37.4% in assay [3]; 74% (active) in assay [4]; 89.7% (active) in assay [5]; 92.9% (active) in assay [6].

Turning to `COc1cc(SC)ccc1C(=O)Nc1nc(C)cs1`, the inhibition in assay [1] is 15.6%; in assay [2] it was 15.1%; in assay [3] it was -68.3%; in assay [4] it was 14.8%; in assay [5], 50.1% (active); in assay [6], 75.4% (active). Also, the inhibition in assay [7] was 46.4% (active); in assay [8], 69.1% (active).

Take `COc1ccc(-c2cn[nH]c2-c2ccc(OC)cc2O)cc1`: the inhibition in assay [1] is 54.6% (active); in assay [2], 26.5%; in assay [3], 46.3%; in assay [4], 29.9% (active); in assay [5], 2.11%; in assay [6], 25.8%.

In the case of `Cc1ccc(-c2csc(=Nc3cccnc3)n2CCCn2ccnc2)cc1C`, the inhibition in assay [1] was 71% (active); in assay [2], 51.5% (active); in assay [3], 66.7% (active); in assay [4], 45.6% (active); in assay [5] it was -0.44%; in assay [6], 56.8% (active).

As for `Cc1nc(SCC(=O)Nc2nc3ccccc3s2)c(C#N)c(C)c1C`, the inhibition in assay [1] was 92.7% (active); in assay [2], 88.5% (active); in assay [3], 82.4% (active); in assay [4] it was 83.2% (active); in assay [5], 92.1% (active); in assay [6], 96.9% (active).

Turning to `CC1CCc2nc(NC(=O)C3COc4ccccc4O3)sc2C1` (stereo not given), the inhibition was 9.01% in assay [1]; -11.5% in assay [2]; -134% in assay [3]; -51.9% in assay [4]; -16.9% in assay [5]; 36.4% in assay [6].

As to `COc1ccc(-n2c(C)c([N+](=O)[O-])c3ccc(O)c(CN(C)C)c32)cc1`, the inhibition in assay [1] is 84.5% (active); in assay [2], 61.8% (active); in assay [3] it was 73.1% (active); in assay [4], 61.4% (active); in assay [5], 24.3%; in assay [6], 52% (active).

Turning to `CNc1ccc2ncc(-c3ccc(OC)c(OC)c3)n2n1`, the inhibition in assay [1] was 80.1% (active); in assay [2], 63.1% (active); in assay [3], 75.4% (active); in assay [4], 60.1% (active); in assay [5], -12.4%; in assay [6], 37.3%.

As to `Cc1csc(SCC(=O)Nc2cccc3nsnc23)n1`, the inhibition was 66.3% (active) in assay [1]; 35.1% (active) in assay [2]; 57.9% (active) in assay [3]; 37.7% (active) in assay [4]; -58.8% in assay [5]; 19.4% in assay [6].

For `O=S(=O)(Nc1cc(Sc2ncn[nH]2)c(O)c2ccccc12)c1ccccc1`, the inhibition was 12.9% in assay [1]; 13.9% in assay [2]; -20.2% in assay [3]; 4.9% in assay [4]; 16.2% in assay [5]; 12.2% in assay [6].
